Experimental data reported in PubChem BioAssay (NCI).
About 83,000 compounds went through this panel and 20% of them were active in at least one assay; those are over-represented in the sample as a whole.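 Cell lines were cultured in 96-well plates, exposed to a single compound concentration, and assessed for percent growth 48 hours later.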 Calls of active or inactive are those of the source. Rule for the calls: active = growth percent below 10; inactive = the rest.

Columns and labels:
Test in all cases: NCI-60 one-dose screen, 48 h (100 = growth as untreated, 0 = no growth, -100 = all killed)
Settings in all cases: 10 µM
[1] = tested on: BT-549 breast
[2] = tested on: MDA-MB-435 melanoma
[3] = tested on: SW-620 colon
[4] = tested on: MCF7 breast
[5] = tested on: HCT-116 colon
[6] = tested on: HCC-2998 colon
[7] = tested on: KM12 colon

Measured: growth

COc1cc(-c2cc(/C=C3\C(=O)Nc4cc(Cl)ccc43)[nH]n2)cc(OC)c1OC
active: [2] -0.685% | [4] -4.15% | [7] 9.09%
inactive: [1] 47.6% | [3] 41.4% | [5] 14.2% | [6] 70%

N#CC1=C(Nc2ccccc2Cl)SC(c2ccccc2O)NC1=O (stereo unspecified)
inactive: [1] 111% | [2] 120% | [3] 105% | [4] 105% | [5] 109% | [6] 109% | [7] 116%

COc1ccc(C2=NN(C(=O)c3ccc(S(C)(=O)=O)cc3)C(c3ccc(OC)c(OC)c3)C2)c(OC)c1 (stereo unspecified)
inactive: [1] 91.6% | [2] 108% | [3] 105% | [4] 98.7% | [5] 82.7% | [6] 102% | [7] 100%

O=C(/C(=C/c1ccccc1)CN1CCCCC1)c1ccccc1
active: [1] -56.6% | [2] 6.16% | [3] 0.239% | [4] -22% | [5] -87.4% | [6] -91% | [7] -75.8%

S=c1[nH]ccn1-c1c(Cl)cccc1Cl
inactive: [1] 88.9% | [2] 97.3% | [3] 106% | [4] 97.8% | [5] 93.9% | [6] 99.5% | [7] 104%

O=S(=O)(NCCCNc1nccc(-c2c(-c3ccc(F)cc3)nc3sccn23)n1)c1ccc(F)cc1
inactive: [1] 52.8% | [2] 20.6% | [3] 47.1% | [4] 32.8% | [5] 28.9% | [6] 37.6% | [7] 27.8%

C[C@@H]1C=C2C(=O)O[C@@H]3CC[C@H](C1)[C@]23O
inactive: [1] 54.4% | [2] 57.7% | [3] 48.8% | [4] 36.8% | [5] 48.7% | [6] 99.9% | [7] 100%

O=C(Nc1ccc(OS(=O)(=O)c2ccccc2)cc1)C12CC3CC(CC(C3)C1)C2
active: [3] 5.02%
inactive: [1] 25.8% | [2] 72.6% | [4] 32% | [5] 32.8% | [6] 26.1% | [7] 28.4%

CCCCCCCNc1nc(C=O)ncc1-c1ccc(C(F)(F)F)cc1
inactive: [1] 99.7% | [2] 100% | [3] 98% | [4] 83.5% | [5] 98.3% | [6] 104% | [7] 91.2%

CN(C)Cc1cn(-c2ncc(-c3ccc(C(F)(F)F)cc3)c(NC3CCCCCC3)n2)nn1
inactive: [1] 94.6% | [2] 95.2% | [3] 99.4% | [4] 70.3% | [5] 66.3% | [6] 94.8% | [7] 86.3%

CN(C)c1ccc(/C=C/C=N/NC(=O)c2cc(O)c(O)c(O)c2)cc1
inactive: [1] 89.7% | [2] 96.7% | [3] 43.4% | [4] 87.8% | [5] 52.7% | [6] 109% | [7] 104%

COC(=O)C(=C\c1ccc2c(c1)OCO2)/C(=C/c1ccc2c(c1)OCO2)C(=O)OC
inactive: [1] 95.5% | [2] 104% | [3] 110% | [4] 96.9% | [5] 92.9% | [6] 94.6% | [7] 102%

CSc1cc(SC)ncn1
inactive: [1] 104% | [2] 115% | [3] 103% | [4] 97.8% | [5] 102% | [6] 111% | [7] 108%

CC(C)=CCc1cc(O)cc2c1OC(C=C(C)C)C1=C2C(=O)C2=C(C1=O)S(=O)(=O)CCN2 (stereo unspecified)
inactive: [1] 58.9% | [6] 36.4% | [7] 69.2%
active: [2] -68.3% | [3] 4.52% | [4] -50% | [5] -8.73%

Clc1cccc(-c2nc(-c3cccs3)no2)c1
inactive: [1] 111% | [2] 111% | [3] 106% | [4] 36.8% | [5] 92.4% | [6] 32.9% | [7] 92.4%

COc1ccc(N2C(=O)C3c4[nH]c5ccc(OCc6ccccc6)cc5c4C4CCC(C(C)C)CC4C3C2=O)cc1 (stereo unspecified)
inactive: [1] 104% | [2] 104% | [3] 87.9% | [4] 95.2% | [5] 109% | [6] 116% | [7] 105%

COc1ccc(C2=Nc3c(C)nn(-c4ccccc4)c3NC(c3ccc(Oc4ccnc5cc(Cl)ccc45)c(OC)c3)C2)cc1 (stereo unspecified)
inactive: [1] 93% | [2] 80.4% | [3] 81.7% | [4] 60.6% | [5] 45.6% | [6] 89.7% | [7] 85.4%

CC(C)C[C@H](NC(=O)[C@H](Cc1cccc2ccccc12)NS(=O)(=O)c1cccc2cccnc12)B(O)O
active: [1] -49.8% | [2] -52.2% | [3] -16% | [4] 9.94% | [5] -91.2% | [6] -89.2% | [7] -73.8%
